The results in this text go back to PubChem BioAssay (NCI).

This is part of a sample that, as a whole, favours compounds with a hit. Of some 83,000 tested, about 20% had one in any assay.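 Assay: single dose, 48 h. Readout: percent growth (0 = no net growth; negative = cell death). Active: <10.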 Unmarked numbers belong to inactive results. The source made the active and inactive calls.

In this test the test system is HL-60(TB) leukemia. As to the kind of experiment: NCI-60 one-dose screen, 48 h (100 = growth as untreated, 0 = no growth, -100 = all killed). The conditions noted are these: 10 µM unless noted.
For `CC(C)Cc1cc(CNC(=O)C2[C@H]3CN(C(=O)c4ccccc4)C[C@@H]23)nn1-c1ccccc1` (stereo not given in full), the growth is 94.2%. The figure for `COc1cc(-c2nn(-c3cccc(NC(=O)Nc4cc(C(F)(F)F)cc(C(F)(F)F)c4)c3)cc2-c2ccncc2)ccc1Cl` is -20.2% (active). In the case of `COc1cc2nc(-c3ccc(Cl)cc3)cc(OCCCN3CCC(O)CC3)c2cc1OC`, the growth was 32.9%. The figure for `CCN(CC)CCNCC(O)Cc1ccc(OC)cc1` (stereo not given) is 59.1%.

Turning to `COc1nc2ccccc2cc1/C=[N+](\[O-])c1ccccc1`, the growth is -18.5% (active).

On to `COc1ccc(NC2=C(Br)C(=O)C(C)=C(C)C2=O)cc1`, for which the growth is 11.7%.

On to `COc1ccc(-c2nc(Nc3ccc(-c4nc5ccccc5[nH]4)cc3)nc(N3CCOCC3)n2)cc1`, for which the growth was -46% (active).

With `COc1nc2c(c(=O)n1C)CN(c1ccccc1)C(=O)C(C)N2` (stereo not given), the growth was 94%. The figure for `O=C(NNc1cnccn1)c1nc2cc(F)ccc2n2cccc12` is 2.46% (active); for `O=C1C(Nc2ccc(Cl)cc2)=C(I)C(=O)c2ncccc21` it is -45.8% (active). For `CCOC(=O)c1c(-c2ccc(Cl)cc2)c(C#N)c2c(C#N)c(N)nn2c1N` the value was 43.4%; for `O=C1C=CC(=O)N1c1ccc(O)cc1`, 112%; for `Cc1cc(C)n(-c2nc(-c3cccs3)c(C#N)c(=O)[nH]2)n1`, 94.4%. Take `C#Cc1cccc(Nc2ncnc3cc(NC(=O)CCl)ccc23)c1`: the growth was -41.3% (active). As for `C#C[C@@]1(O)[C@@H](CO)O[C@@H](n2cc(Br)c3c(N)ncnc32)[C@@H]1O`, the growth was -62.5% (active). The figure for `C[C@@H]1CN(Cc2ccc(/C=C/c3n[nH]c4ccc5nc(-c6cn[nH]c6C(F)(F)F)c6c(c5c34)CCCC6)cc2)C[C@H](C)O1` is 46.7%; for `CCCCCC(=O)c1ccc(OCCCN2CCN(C(=O)OCC)CC2)cc1` it is 72.4%. `CCc1c2c(nc3ccc(OC(=O)N4CCC(N5CCCCC5)CC4)cc13)-c1cc3c(c(=O)n1C2)COC(=O)[C@]3(O)CC`: the growth was -14% (active). With `O=C1OC(c2ccc(-c3ccccc3)cc2)=C/C1=C/c1c(Cl)cccc1Cl`, the growth was 77.8%.

For the molecule `COc1ccc(-c2n/c(=C\c3c(O)[nH]c4ccccc34)cc3c2=Nc2ccccc2-3)cc1`, the growth was -19.1% (active).

On to `O=C1/C(=C/c2ccc3c(c2)OCO3)SC(=S)N1CCc1ccc(O)cc1`, for which the growth is 90.9%. On to `COc1ccc(NC(=O)Nc2ccccc2CNc2nc(Nc3ccc(OCCN4CCCC4)cc3)ncc2Cl)cc1`, for which the growth was -43.7% (active). For `COc1cc2ncnc(Nc3ccc(O)cc3)c2cc1OC` the value was 83.5%. For `COc1cccc(NC(=O)c2sc3nc4c(cc3c2N)CCCC4)c1` the value was 5.68% (active). For `COc1ccc(/C=C/C(=O)N2CCC(O)CC2)cc1OC1CCCC1`, the growth is 101%.

Turning to `COc1ccc(CN(c2ccc(C)cc2)C2OC(=O)c3ccccc32)cc1OC` (stereo not given), the growth is 96.9%. For `CCCCC(CC#N)(CCC)CCC`, the growth is 104%. For `Cc1nc2ccc(C(=O)NCc3cc(C(=O)O)c(C)o3)cc2nc1C` the value was 103%.

For `C#Cc1ccc(-n2c(/C=C/c3ccc(O)c(OC)c3)nc3ncccc3c2=O)cc1`, the growth is 84.7%. Turning to `CCN(CCNc1ccc(C)c2sc3ccccc3c(=O)c12)CC(C)(C)O`, the growth is 43.5%. On to `CCN(CC)CCOc1ccc(/C(=C(\C)c2ccc(F)c(OC)c2)c2ccc(Cl)cc2)cc1`, for which the growth was -27.9% (active). `CC(C)N1C(=O)S/C(=C2/SC(=O)N(C(C)C)C2=O)C1=O`: the growth is 98.4%. Consider `N=C(N)c1ccc(-c2ccc(-c3ccc(Cl)c(Cl)c3)s2)nc1`, for which the growth was -43.9% (active). Take `O=C(C[n+]1cccc(Br)c1)c1ccc2c(c1)CCCC2`: the growth is 83.6%. As to `O=S(=O)(NCCCNc1nccc(-c2c(-c3ccccc3)nc3sccn23)n1)c1ccc(F)cc1`, the growth is 22.5%. As for `C(=N\Nc1ncnc2sc3c(c12)CCNC3)/c1cccc2ccccc12`, the growth was 99.1%. For `CC(C)C(=O)Nc1ccc(-c2nc(-c3cccc(OCCN4CCOCC4)c3)c(-c3ccnc(Br)c3)[nH]2)cc1` the value was -28.5% (active); for `COC(=O)[C@]12CC[C@@H](C)[C@H](C)[C@@H]1C1=CC[C@@H]3[C@@]4(C)C(C#N)=CC(C)=C4CC[C@@]3(C)[C@]1(C)CC2`, -19.3% (active); for `O=C(N/N=C/c1ccc([N+](=O)[O-])cc1)c1ccccc1Nc1ccnc(C(F)(F)F)c1`, 78.4%. For `Cc1nn(-c2cccc(Cl)c2)c(C)c1N=Nc1ccc(Br)cc1` the value was 77.9%.
